Assay [1] addresses Rap guanine nucleotide exchange factor 3 (Homo sapiens) (UniProt O95398). Description: Counterscreen qHTS for antagonist of cAMP-regulated guanine nucleotide exchange factor 3 (EPAC1) (AID 1645888).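 Note: fluorescence loss as bound BODIPY-GDP is released from Rap1B; % of control where 0% means no effect.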 In short, it runs like this: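 Rap1B-BODIPY-GDP 250 nM + GDP 50 uM; cpds 7-pt, final 9.74 nM–152 uM (activator mode) or from 7.32 nM upwards (inhibitor mode); RT; FI 480/540 nm at 5 and 30 min, then ± cAMP, reread.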

Assay [2] is described as follows: Viability counterscreen for antagonist of constitutive androstane receptor (CAR) against the NCATS DSHEA and TCM libraries (AID 1794837).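 Note: compound exposure lasted 24 h before viability reading; 0% is about no effect.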 An outline of the steps:
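HepG2-CYP2B6-hCAR cells, 2,500/well, were exposed 24 hr at 37C to substances together with 48 uM CITCO (final). Viability was read as CellTiter-Fluor fluorescence (Ex/Em 405/540 nm) after 1 hr.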

The target of assay [3] is Cytochrome P450 1A2 (Homo sapiens) (UniProt P05177). Description: qHTS for inhibitors of CYPIA2 against the NCATS DSHEA and TCM libraries (AID 1919976).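 For activity change, negative = inhibition: light from luciferin formed by CYP1A2 from a pro-luciferin substrate; series mostly up to about 37 µM; % is set by controls: 0 for no effect and ±100 for the full control effect.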 Note: potency is the fitted concentration of half-maximal effect. In short, it runs like this: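 CYP1A2 + luciferin substrate, 100 mM KPO4-type buffer; cmpd 15 min RT; 1x NADPH regen, 30-45 min RT dark; detection reagent 30 min RT; luminescence. Minus-enzyme wells as background; furafylline intraplate control.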
Chain of Cytochrome P450 1A2 (Homo sapiens) (P05177 whole entry, looked up): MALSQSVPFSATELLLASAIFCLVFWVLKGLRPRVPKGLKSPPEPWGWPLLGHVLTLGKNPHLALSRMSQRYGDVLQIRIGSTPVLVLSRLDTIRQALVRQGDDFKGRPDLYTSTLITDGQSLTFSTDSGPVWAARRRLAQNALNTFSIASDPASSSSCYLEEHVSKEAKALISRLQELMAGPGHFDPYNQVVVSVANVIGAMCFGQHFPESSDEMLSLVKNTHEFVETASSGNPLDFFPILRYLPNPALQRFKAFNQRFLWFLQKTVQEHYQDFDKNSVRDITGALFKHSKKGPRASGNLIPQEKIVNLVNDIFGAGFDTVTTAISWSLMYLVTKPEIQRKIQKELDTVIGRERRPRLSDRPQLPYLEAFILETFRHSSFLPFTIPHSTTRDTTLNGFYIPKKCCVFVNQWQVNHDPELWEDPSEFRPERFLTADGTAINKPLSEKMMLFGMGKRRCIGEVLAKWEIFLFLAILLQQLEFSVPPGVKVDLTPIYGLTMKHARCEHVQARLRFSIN
(In general: Quantitative high-throughput screening tests each substance at several concentrations.)

Assay [4] is described as follows: Cell Viability - Jurkat (AID 426;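 active = dose-dependent loss of cell ATP signal giving a full or clear fitted curve, ranked by lower potency value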;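 note: potency is the fitted concentration of half-maximal effect; cells exposed to compound for 40 hours at 37 °C before ATP read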). To be noted: qHTS. An outline of the steps:
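qHTS, 1536-well; Jurkat E6-1, 5000 cells/well, complete medium; cpd 40 hr, 37 °C; CellTiter-Glo 20 min RT; luminescence. AC50 by Hill fit.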

Assay [5] can be described thus: Cell Viability - Hek293 (AID 427;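 active = compounds whose dose-response curve shows a full or clear partial loss of cell viability, called from curve shape rather than a numeric limit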;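 note: potency is the fitted concentration of half-maximal effect; cells exposed to compound for 40 hours at 37 °C before reading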). To be noted: qHTS. An outline of the steps:
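qHTS, human embryonic kidney (adenovirus-transformed) cells; 40 hr cpd, 37 °C; CellTiter-Glo ATP luminescence. Norm: DMSO = 0, 100 uM tamoxifen = 100% inhibition. Hill-fit AC50.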

The nature of assay [6]: Cell Viability - H-4-II-E (AID 543). Note: % is set by controls: 0 for no effect and ±100 for the full control effect; nearly all actives have a fitted effect of over 35% in size. In short, it runs like this: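 Luminescent ATP signal (CellTiter-Glo) served as the viability read-out, with cytotoxicity seen as a concentration-dependent ATP drop. Cells were treated for 40 hours in complete medium. AC50 values derive from Hill-equation modelling.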
Assay [7] is described as follows: Cellular Toxicity (caspase-3) NIH 3T3 (AID 666).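 Note: caspase signal read after 16 h compound exposure; 0% = DMSO basal and 100% = 100 µM tamoxifen stimulation.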 An outline of the steps:
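Luminescence from aminoluciferin released by caspase-3/7 cleavage of a peptide substrate served as read-out. Mouse fibroblast NIH 3T3 cells were exposed to compounds over a concentration range for 16 hours, and AC50 values came from standard Hill modelling.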

Assay [8] in a line: Cell Viability - LYMP2-001 (AID 921).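 Note: series mostly up to about 92 µM; 0% = DMSO only and full inhibition = tetraoctylammonium bromide control wells; nearly all actives have a fitted effect of over 70% in size.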 In short, it runs like this: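 Human lymphoblastoid LYMP2-001 cells, 2500 per well, in complete medium, treated 24 h at 37 C. Viability from cellular ATP by CellTiter-Glo luminescence; AC50 from Hill-equation fits of qHTS concentration-response.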
The nature of assay [9]: MultiTox-Fluor Cytotoxicity Assay - LYMP1-002 - Dead Cells (AID 960). Note: nearly all actives have a fitted effect of over 60% in size. In short, it runs like this: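 LYMP1-002 cells 2500/well; 5 hr 37 C pre-incubation; compound 16 hr 37 C; MultiTox-Fluor reagent 60 min RT; dead-cell fluor Ex/Em 485/520. Norm. to DMSO (0%) vs 15 uM tetraoctylammonium bromide (100%); Hill AC50.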
A short description of assay [10]: Cell Viability - LYMP2-009 (AID 968).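 Note: series mostly up to about 92 µM; 0% = DMSO alone and the full-kill end = tetraoctylammonium bromide at 92 µM; nearly all actives have a fitted effect of over 55% in size.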
Assay [11] in a line: Cell Viability - LYMP2-017 (AID 972).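 Note: series mostly up to about 92 µM; cells exposed to compound for 24 hours at 37 °C; % is set by controls: 0 for no effect and ±100 for the full control effect; nearly all actives have a fitted effect of over 55% in size.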 In short, it runs like this:
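2500 cells/well, 5 h 37 C; cpd 24 h 37 C in complete medium; CellTiter-Glo, 30 min RT; luminescence (ATP). AC50 via Hill fit, qHTS.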

Assay [12] is described as follows: Cell Viability - LYMP2-016 (AID 984).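 Note: cells exposed to compound for 24 hours at 37 °C; % is set by controls: 0 for no effect and ±100 for the full control effect; nearly all actives have a fitted effect of over 55% in size.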 An outline of the steps:
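Human lymphoblastoid LYMP2-016 cells, 2500 per well, treated with compounds for 24 h at 37 C. Viability read as intracellular ATP by CellTiter-Glo luminescence after 30 min at room temperature; AC50 from Hill fits of concentration-response.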

Assay [13] in a line: Cell Viability - LYMP1-002 - Assay at 40 hr (AID 994).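 Note: 0% = DMSO only and full inhibition = 92 µM tetraoctylammonium bromide; nearly all actives have a fitted effect of over 60% in size.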 An outline of the steps: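 Luminescent ATP signal served as the viability readout, with decreases taken as toxicity. Cells were treated with compounds across a concentration range for 40 hours at 37 C, and AC50 values came from standard Hill modeling.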
Assay [14] concerns the target Peroxisome proliferator-activated receptor gamma (Homo sapiens) (UniProt P37231). Description: qHTS assay for small molecule agonists of peroxisome proliferator-activated receptor gamma signaling (AID 588536; active = well fitted curve in the direction sought with a large enough effect in the signal ratio, with a control signal flat, not every such curve was filed as active; the % refers to the signal ratio;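 note: 0% = DMSO basal wells and 100% = rosiglitazone at 2 µM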). In short, it runs like this: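 Test agents, titrated, stimulated HEK293 UAS-bla cells overnight (16 h, 37 C). Substrate CCF4 was then added for two hours at room temperature before fluorescence reading.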

Assay [15] has as its target Vitamin D3 receptor (Homo sapiens) (UniProt P11473). Description: qHTS assay for small molecule antagonists of vitamin D receptor signaling (AID 588541; calls by dose curve;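 note: receptor activated by calcitriol during compound treatment; series mostly up to about 77 µM; % is set by controls: 0 for no effect and ±100 for the full control effect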). An outline of the steps:
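Antagonist-mode beta-lactamase reporter assay: HEK293T VDR-UAS-bla cells were exposed to titrated compound alongside 1-alpha,25-dihydroxyvitamin D3 at 3 nM final for 16 h. Values were normalized to the 50 nM agonist control and DMSO basal, with IC50 and efficacy from Hill equation fits.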

Assay [16] has the same target. Description: qHTS assay for small molecule agonists of vitamin D receptor signaling (AID 588543; calls by dose curve;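 note: 0% = DMSO basal and 100% = reference agonist control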). In short, it runs like this:
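VDR-UAS-bla HEK293T cells, 2000/well, 2% charcoal-stripped FBS; compound titration 16 h at 37 C; CCF4 beta-lactamase ratio read. Normalized to 50 nM 1-alpha,25-dihydroxyvitamin D3 (100%) and DMSO; Hill fit gives EC50, efficacy.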

Assay [17] in a line: qHTS assay for small molecule disruptors of the mitochondrial membrane potential - 1 hr assay (AID 651754; calls by dose curve; note: % is set by controls: 0 for no effect and ±100 for the full control effect; nearly all actives have a fitted effect of over 35% in size). In short, it runs like this: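 HepG2, 2,000 cells/well, overnight attachment; cpd or DMSO 1 hr, 37C/5% CO2; Mito-MPS dye 30 min, 37C; fluorescence monomer (490/535) and aggregate (540/590).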
The nature of assay [18]: qHTS assay for small molecule disruptors of the mitochondrial membrane potential - 5 hr assay (AID 651755; calls by dose curve; note: % is set by controls: 0 for no effect and ±100 for the full control effect; nearly all actives have a fitted effect of over 40% in size). In short, it runs like this: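 HepG2, 2,000 cells/well, overnight attach; cpd or DMSO 5 hr, 37C/5% CO2; Mito-MPS 30 min 37C; fluor 490/535 + 540/590 nm.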
Assay [19] is described as follows: qHTS assay for environmental chemicals that activate the Aryl hydrocarbon Receptor (AhR) signaling pathway (AID 651777). Note: % of control where 0% means no effect; nearly all actives have a fitted effect of over 15% in size. Particulars: 1A2-DRE human hepatoma cells, luciferase, 24 h; activation: stronger effect = higher value. In short, it runs like this:
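1A2-DRE human hepatoma reporter line; 1,200 cells/well; cmpd or DMSO 24 h, 37 C/5% CO2; One-Glo 30 min RT; luciferase lum.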

Assay [20] concerns the target Nuclear receptor ROR-gamma (Homo sapiens) (UniProt P51449). Description: qHTS assay for small molecule antagonists of the retinoid-related orphan receptor gamma (ROR-gamma) signaling pathway (AID 651802).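 Note: CHO cells with doxycycline-induced ROR-gamma expression; luciferase reporter luminescence driven by ROR response element; series mostly up to about 92 µM; % is set by controls: 0 for no effect and ±100 for the full control effect; nearly all actives have a fitted effect of over 60% in size.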 An outline of the steps: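 CHO, TET-inducible ROR + RORE-LUC reporter, 1536-well qHTS. Compound pinned, doxycycline added, 16hr 37C/5% CO2. ONE-Glo, 30 min RT, luminescence; signal drop scored as antagonism.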

The structures appear in SMILES notation. “And” between values parts separate entries of the source, which are not always exact repeats. Equal values may be shown once. Records with an inconclusive call do not appear. A number with no mark means an inactive call. The source made the active and inactive calls. Unless noted, calls come from the whole dose curve; as a rule, active = well fitted curve in the direction sought with a large enough effect; inconclusive = small, poorly fitted or top-dose-only effect, or another doubt; inactive = no such curve, though single readings can be large; an effect the other way counts as inactive or inconclusive.

Chain of Rap guanine nucleotide exchange factor 3 (Homo sapiens) (O95398 whole entry, looked up): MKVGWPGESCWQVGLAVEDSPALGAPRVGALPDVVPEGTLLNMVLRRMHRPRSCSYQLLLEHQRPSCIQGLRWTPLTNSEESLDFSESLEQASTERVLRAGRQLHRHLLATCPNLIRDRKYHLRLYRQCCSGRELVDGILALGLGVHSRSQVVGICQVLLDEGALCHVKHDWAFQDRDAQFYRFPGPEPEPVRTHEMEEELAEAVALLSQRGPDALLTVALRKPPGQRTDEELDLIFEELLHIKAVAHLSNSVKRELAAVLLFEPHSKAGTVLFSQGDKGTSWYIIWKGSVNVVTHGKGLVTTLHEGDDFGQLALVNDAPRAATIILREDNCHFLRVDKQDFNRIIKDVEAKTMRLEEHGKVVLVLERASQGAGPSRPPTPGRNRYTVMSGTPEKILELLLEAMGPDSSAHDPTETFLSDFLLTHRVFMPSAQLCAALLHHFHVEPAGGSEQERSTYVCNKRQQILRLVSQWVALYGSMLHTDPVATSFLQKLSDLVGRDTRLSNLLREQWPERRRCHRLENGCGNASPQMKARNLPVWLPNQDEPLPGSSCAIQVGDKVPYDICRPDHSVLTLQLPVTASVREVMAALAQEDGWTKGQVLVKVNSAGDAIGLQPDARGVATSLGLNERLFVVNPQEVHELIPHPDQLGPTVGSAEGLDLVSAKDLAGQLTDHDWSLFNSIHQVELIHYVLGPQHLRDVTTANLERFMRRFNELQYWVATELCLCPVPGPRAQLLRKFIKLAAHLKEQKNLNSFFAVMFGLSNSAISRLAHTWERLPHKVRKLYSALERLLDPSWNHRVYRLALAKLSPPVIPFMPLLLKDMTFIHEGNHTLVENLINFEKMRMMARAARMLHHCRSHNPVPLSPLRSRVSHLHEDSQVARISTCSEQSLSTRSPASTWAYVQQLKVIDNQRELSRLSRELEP
Chain of Peroxisome proliferator-activated receptor gamma (Homo sapiens) (P37231 whole entry, looked up): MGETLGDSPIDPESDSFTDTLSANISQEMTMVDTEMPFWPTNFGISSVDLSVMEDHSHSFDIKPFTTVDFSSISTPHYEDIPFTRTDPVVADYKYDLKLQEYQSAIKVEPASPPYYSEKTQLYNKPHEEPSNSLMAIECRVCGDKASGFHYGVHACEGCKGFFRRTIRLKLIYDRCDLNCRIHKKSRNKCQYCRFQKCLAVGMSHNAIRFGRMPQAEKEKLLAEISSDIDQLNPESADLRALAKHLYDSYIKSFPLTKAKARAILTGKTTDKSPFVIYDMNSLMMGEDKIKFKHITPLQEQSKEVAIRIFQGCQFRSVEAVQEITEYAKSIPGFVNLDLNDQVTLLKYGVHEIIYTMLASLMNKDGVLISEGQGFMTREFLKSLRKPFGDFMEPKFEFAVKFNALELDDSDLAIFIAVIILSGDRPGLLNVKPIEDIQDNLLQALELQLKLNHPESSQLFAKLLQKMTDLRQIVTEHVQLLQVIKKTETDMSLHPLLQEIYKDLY
Chain of Nuclear receptor ROR-gamma (Homo sapiens) (P51449 whole entry, looked up): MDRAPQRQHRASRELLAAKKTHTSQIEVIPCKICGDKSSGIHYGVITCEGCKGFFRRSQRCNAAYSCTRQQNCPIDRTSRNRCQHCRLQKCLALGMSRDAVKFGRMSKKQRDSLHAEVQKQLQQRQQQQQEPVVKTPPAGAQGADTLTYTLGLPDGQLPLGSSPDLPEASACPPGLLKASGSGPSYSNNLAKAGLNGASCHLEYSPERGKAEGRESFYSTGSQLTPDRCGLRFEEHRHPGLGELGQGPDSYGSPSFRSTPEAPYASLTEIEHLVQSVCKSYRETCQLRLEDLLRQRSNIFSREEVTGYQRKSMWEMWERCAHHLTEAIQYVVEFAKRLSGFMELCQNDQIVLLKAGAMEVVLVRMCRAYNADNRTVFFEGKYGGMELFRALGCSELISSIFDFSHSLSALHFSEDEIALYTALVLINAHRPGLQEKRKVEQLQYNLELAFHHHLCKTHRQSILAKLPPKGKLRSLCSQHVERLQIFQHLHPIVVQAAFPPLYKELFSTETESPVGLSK
Chain of Vitamin D3 receptor (Homo sapiens) (P11473 whole entry, looked up): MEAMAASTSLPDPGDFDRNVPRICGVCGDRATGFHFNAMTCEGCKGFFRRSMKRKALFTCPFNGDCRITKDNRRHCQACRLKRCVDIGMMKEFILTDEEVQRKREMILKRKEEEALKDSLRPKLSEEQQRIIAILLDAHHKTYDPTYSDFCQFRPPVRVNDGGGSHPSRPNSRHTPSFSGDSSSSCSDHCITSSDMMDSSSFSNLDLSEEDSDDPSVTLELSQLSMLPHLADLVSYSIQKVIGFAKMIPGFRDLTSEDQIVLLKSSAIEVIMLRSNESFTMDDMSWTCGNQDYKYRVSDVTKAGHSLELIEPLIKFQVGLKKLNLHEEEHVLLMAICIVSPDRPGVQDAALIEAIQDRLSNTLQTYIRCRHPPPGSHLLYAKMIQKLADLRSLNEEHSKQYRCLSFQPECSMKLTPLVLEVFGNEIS

`Nc1ccc(Cl)cc1C(=O)c1ccccc1Cl`: in assay [1], the activity change, negative = inhibition was -0.237% [at 30.8 µM].

On to `Cc1cc(/C=C2/C(=O)NC(=O)N(Cc3ccco3)C2=O)c(C)n1-c1ccccc1`, for which the molecule was called inactive in [1].

As for `c1ccc(C(c2ccccc2)c2cccnc2)cc1`, the call in [1] was inactive.

In the case of `Nc1c(Br)cc2c3c(cccc13)-c1ccccc1-2`, the activity change, negative = inhibition in assay [1] is 16.7% [at 30.8 µM].

Take `COc1ccc(-n2nnnc2C(c2cccs2)N2CCC(n3c(=O)[nH]c4ccccc43)CC2)cc1` (centres undefined): the result in [1] was inactive.

In the case of `CN1CCN2c3ccc(N)cc3CC3(C(=O)NC(=O)NC3=O)C2C1` (centres undefined), in [1], the molecule was called inactive.

Regarding `Cc1cccc(CN2C(=O)CN=C(c3ccccc3)c3cc(Cl)ccc32)c1`, the call in assay [1] was inactive.

Consider `COc1ccc(C2C=C(C)Oc3c2c(=O)oc2ccccc32)cc1OC` (centres undefined), for which the molecule was called inactive in assay [1].

For `O=C(c1cc(-c2ccc(Cl)cc2)n(-c2ccc(Cl)cc2Cl)n1)N1CCOCC1`, in assay [1], the molecule was called inactive.

As for `COC1=C[C@@]23CCN(C)[C@H](Cc4ccc(OC)c(O)c42)C3=CC1=O`, the molecule was classed as inactive in assay [2]. Further, the Potency result in assay [3] is “inactive”.

Take `C=C[C@H]1CN2CCc3c([nH]c4ccccc34)[C@H]2C[C@@H]1/C(=C\OC)C(=O)OC`: the result in assay [2] was inactive.

Regarding `COC1=CC(=O)OC(CCc2ccccc2)C1` (centres undefined), the Potency in assay [4] and in [5] was above 92 µM in each case. The Potency result in assay [6], in assay [8], in assay [9], in [10], in assay [11] and in assay [12] was “inactive” in each case. Besides, the Potency result in [13], in assay [17], in assay [18] and in [20] was “inactive” throughout. Moreover, the result in assay [7], in assay [14], in assay [15], in [16] and in assay [2] was inactive. For the same molecule, in assay [19], the activation was 1.87%.

As for `COC(=O)C1=CO[C@@H](C)[C@@H]2CN3CC[C@@]4(C(=O)Nc5ccccc54)[C@@H]3CC12` (some centres undefined), in assay [2], the outcome was inactive. Also, the Potency entry in assay [3] was “inactive”.

`C=C[C@H]1CN2CC[C@@]3(C(=O)Nc4ccccc43)[C@@H]2C[C@@H]1/C(=C\OC)C(=O)OC`: in assay [2], the molecule was classed as inactive. For the same molecule, the Potency result in [3] was “inactive”.

Regarding `COc1cc2c(cc1O)CC1NCCc3cc(OC)c(OC)c-2c31` (centres undefined), the call in assay [2] was inactive. The Potency in assay [3] was 15.8 µM (active).

Consider `CCCCCCCCCCCCCCCCCCCC(=O)O`, for which, in assay [2], the outcome was inactive. Further, the Potency in assay [3] was 22.4 µM (active).

`COc1cc2c(cc1O)C[C@H]1c3c(cc(OC)c(O)c3-2)CCN1C`: in assay [2], the molecule was called inactive. Further, the Potency in [3] was 10 µM (active).

Regarding `CC[C@@H]1CN2CC[C@]3(C(=O)Nc4ccccc43)[C@@H]2C[C@@H]1/C(=C\OC)C(=O)OC`, the result in assay [2] was inactive. Further, the Potency result in [3] was “inactive”.

Regarding `O=S(=O)(O)O`, the Potency in assay [3] was 35.5 µM (active).

Turning to `COC1=CC(=O)O[C@@H](/C=C/c2ccc3c(c2)OCO3)C1`, the Potency result in assay [8], in assay [9], in assay [10], in [11], in assay [12] and in assay [13] was “inactive” throughout. The Potency result in assay [17], in assay [18] and in [20] was “inactive” each time. Also, the call in [14], in [15] and in [16] was inactive. For the same molecule, the activation in [19] is 3.16%. For the same molecule, in assay [3], the Potency was 11.2 µM (active).

In the case of `Cc1ccc([N+](=O)[O-])cc1C`, the Potency in [4] and in [5] was above 92 µM throughout. The Potency entry in assay [6], in assay [8], in assay [9], in [10], in assay [11] and in assay [12] was “inactive” in each case. In addition, the Potency entry in [13], in assay [17], in [18] and in assay [20] was “inactive” throughout. In addition, the result in [7], in assay [14], in assay [15] and in assay [16] was inactive. Besides, the activation in [19] was -0.487% and 1.08%.

Regarding `C=C(C)C#N`, the Potency in assay [4] and in assay [5] was above 92 µM in each case. In addition, the Potency result in [6], in [9], in [13] and in assay [20] was “inactive” throughout. Moreover, the molecule was classed as inactive in assay [7], in assay [15] and in assay [16]. For the same molecule, in [19], the activation is -0.895% and 0.596%.

(Values after PubChem BioAssay (NCATS).)
